Results filed as inconclusive are left out. Activity calls are given as the source filed them. Calls follow the shape of the dose curve; as a rule, active = well fitted cell-killing curve with a large enough effect; inconclusive = small, poorly fitted or top-dose-only effect, or effect the other way; inactive = no such curve, though single readings can be large or run the other way.

Test [1] in a line: Quantitative High-Throughput drug screen in 47 multiple myeloma cell lines against the NCATS MIPE library collection: INA6_PLB cell viability assay (AID 1918965; also: nearly all actives have a fitted effect of over 55% in size). An outline of the steps:
(§1)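 Inhibition of cell viability is measured here. Each line was plated at 500 cells per well, treated with MIPE 4.0 drugs, kept 48 hours at 37C, then assayed for ATP content by CellTiter-Glo luminescence.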

The nature of test [2]: Quantitative High-Throughput drug screen in 47 multiple myeloma cell lines against the NCATS MIPE library collection: JJN3_DSMZ cell viability assay (AID 1918966; also: nearly all actives have a fitted effect of over 50% in size). In outline:
(§2)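 Myeloma cell lines, 500 cells per well, exposed to MIPE 4.0 library compounds for 48 h at 37C, 5% CO2. Viability from ATP by CellTiter-Glo luminescence; normalised to DMSO (100%) and media-only (0%) wells.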

The nature of test [3]: Quantitative High-Throughput drug screen in 47 multiple myeloma cell lines against the NCATS MIPE library collection: H1112_PLB cell viability assay (AID 1918967; also: nearly all actives have a fitted effect of over 30% in size). In outline:
as §2

Test [4] can be described thus: Quantitative High-Throughput drug screen in 47 multiple myeloma cell lines against the NCATS MIPE library collection: Karpas25_ECACC cell viability assay (AID 1918968; also: nearly all actives have a fitted effect of over 35% in size). An outline of the steps:
as §2

A short description of test [5]: Quantitative High-Throughput drug screen in 47 multiple myeloma cell lines against the NCATS MIPE library collection: KMS12BM_JCRB cell viability assay (AID 1918971). Also: nearly all actives have a fitted effect of over 35% in size. An outline of the steps: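 We plated 500 myeloma cells per well, pinned in MIPE 4.0 compounds, and incubated for 48 hours at 37C. ATP was then quantified with CellTiter-Glo, with DMSO and media-only wells defining 100% and 0%.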

Test [6] is described as follows: Quantitative High-Throughput drug screen in 47 multiple myeloma cell lines against the NCATS MIPE library collection: KMS12PE_JCRB cell viability assay (AID 1918972). Also: nearly all actives have a fitted effect of over 30% in size. In outline:
as §1

The nature of test [7]: Quantitative High-Throughput drug screen in 47 multiple myeloma cell lines against the NCATS MIPE library collection: KMS20_JCRB cell viability assay (AID 1918973). Also: nearly all actives have a fitted effect of over 45% in size. An outline of the steps:
as §2

Test [8] is described as follows: Quantitative High-Throughput drug screen in 47 multiple myeloma cell lines against the NCATS MIPE library collection: KMS21BM_JCRB cell viability assay (AID 1918974). As to conditions: ATP luminescence, 48 h; viability: at 45.8 µM (top of the series) unless noted. An outline of the steps: as §2
The nature of test [9]: Quantitative High-Throughput drug screen in 47 multiple myeloma cell lines against the NCATS MIPE library collection: KMS27_JCRB cell viability assay (AID 1918970). Also: nearly all actives have a fitted effect of over 30% in size. In outline:
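KMS27_JCRB myeloma cells, 500 per well, exposed 48 h at 37 C, 5% CO2 to MIPE 4.0 compounds. Viability from ATP by CellTiter-Glo luminescence, normalized to DMSO (100%) and medium-only (0%) wells.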
Potency is read from the fitted curve at half-maximal effect.

For the compound `Nc1nc2[nH]cc(CCc3ccc(C(=O)N[C@@H](CCC(=O)O)C(=O)O)cc3)c2c(=O)[nH]1`, the Potency in [1] was 0.743 µM (active); in [2], 9.35 µM (active); in test [3] it was 6.62 µM (active); in [5] it was 20.9 µM (active); in test [6], 1.32 µM (active). Also, the Potency result in test [4] and in test [7] was “inactive” throughout.

On to `CC[C@H](Nc1ncnc2nc[nH]c12)c1nc2cccc(F)c2c(=O)n1-c1ccccc1`, for which the Potency in [1] was 13.2 µM (active); in [2], 10.5 µM (active); in test [3], 2.64 µM (active); in test [5], 18.7 µM (active). In addition, the Potency entry in test [8] was “inactive”.

For the compound `Fc1ccc(Cl)cc1-c1nc(Nc2ccncc2)c2nccnc2n1`, the Potency is 16.6 µM (active) in test [1] and 0.469 µM (active) in test [6]. Besides, the Potency result in [3] and in test [9] was “inactive” throughout.

For the compound `CO[C@@H]1[C@H](N(C)C(=O)c2ccccc2)C[C@H]2O[C@]1(C)n1c3ccccc3c3c4c(c5c6ccccc6n2c5c31)C(=O)NC4`, the Potency in test [1] was 0.132 µM (active); in [2], 4.18 µM (active); in [5] it was 9.35 µM (active); in test [6], 0.935 µM (active); in test [7] it was 1.05 µM (active); in test [8] it was 0.166 µM (active).

Consider `Nc1nc2ccc(OC(F)(F)F)cc2s1`, for which the Potency result in test [1], in [3], in [4], in test [9], in [6] and in test [7] was “inactive” each time. For the same compound, the Potency in test [2] and in test [5] was 16.6 µM (active) each time.

For the compound `CC(C)(C)NCC(O)c1ccc(O)c(CO)c1` (centres undefined), the Potency entry in test [1], in [3], in [6], in [7] and in [8] was “inactive” each time. Further, in test [4], the Potency was 0.0418 µM (active).

As to `CCN(CC)CCCC(C)Nc1nc(C)cc(Nc2ccc3nc(C)cc(N)c3c2)n1` (centres undefined), the Potency in test [1] and in test [9] was 10.5 µM (active) throughout. The Potency result in test [3] was “inactive”.

Regarding `Cn1cnc2c(F)c(Nc3ccc(Br)cc3Cl)c(C(=O)NOCCO)cc21`, the Potency in [1] is 0.526 µM (active); in test [3] it was 0.662 µM (active); in test [4] it was 16.6 µM (active); in test [6] it was 3.32 µM (active); in test [7], 0.0935 µM (active); in test [8], 0.105 µM (active).

Turning to `COc1ccc(-c2ccc3c(N4CCOC[C@H]4C)nc(N4CCOC[C@H]4C)nc3n2)cc1CO`, the Potency in [1] is 0.0372 µM (active); in [2] it was 0.0132 µM (active); in [5] it was 0.0118 µM (active); in [6] it was 0.059 µM (active); in test [7], 0.0093 µM (active); in [8] it was 0.0662 µM (active).

For `COc1ccccc1[C@H](c1cccc2ccccc12)[C@@](C)(C#N)C(=O)N1CCC(c2cccc(C(F)(F)F)c2)CC1`, the Potency is 1.87 µM (active) in [1]; 6.62 µM (active) in test [2]; 3.72 µM (active) in test [4]; 2.35 µM (active) in test [5]; 1.18 µM (active) in test [7]; 9.35 µM (active) in test [8].

For the compound `COc1ccc(COc2cc3oc(=O)c4cc(C(C)O)ccc4c3cc2OC)cc1` (centres undefined), the Potency in [1] is 18.7 µM (active); in test [2], 26.4 µM (active); in [3], 7.43 µM (active); in test [5] it was 23.5 µM (active); in [6], 2.64 µM (active).

On to `CS(=O)(=O)Oc1ccc2c(NC(N)=O)c(C(=O)c3ccc(Cl)cc3Cl)oc2c1`, for which the Potency in [1] is 5.26 µM (active); in test [3], 18.7 µM (active); in test [4] it was 4.69 µM (active); in [6] it was 9.35 µM (active); in [8] it was 2.35 µM (active). Besides, the Potency result in [5] was “inactive”.

As for `NC(N)=NC(=O)c1nc(Cl)c(N)nc1N`, the figures for the Potency in test [1], in test [3] and in test [9] were 5.26 µM (active), 8.33 µM (active) and 14.8 µM (active), respectively. The Potency result in test [5] is “inactive”.

On to `CCc1cc(Nc2nccc(-c3c(-c4ccc(OC)c(C(=O)Nc5c(F)cccc5F)c4)nc4ccccn34)n2)c(OC)cc1N1CCC(N2CCN(S(C)(=O)=O)CC2)CC1`, for which the values for the Potency in test [1], in [3] and in test [4] were 2.96 µM (active), 10.5 µM (active) and 7.43 µM (active), respectively.

With `CCCS(=O)(=O)Nc1ccc(F)c(C(=O)c2c[nH]c3ncc(Cl)cc23)c1F`, the Potency in test [1] is 2.96 µM (active); in [3], 20.9 µM (active); in [4] it was 14.8 µM (active); in test [6], 16.6 µM (active).

As for `COc1c(Cl)cc2c([nH]c3cnccc32)c1NC(=O)c1cccnc1C`, the Potency is 2.96 µM (active) in [1]; 18.7 µM (active) in test [2]; 11.8 µM (active) in test [9]; 14.8 µM (active) in test [5]; 20.9 µM (active) in test [6].

On to `CCn1c(-c2nonc2N)nc2c(C#CC(C)(C)O)ncc(OC[C@H]3CCCNC3)c21`, for which the Potency in [1] is 4.18 µM (active); in test [3] it was 14.8 µM (active); in test [4], 1.18 µM (active); in [9], 0.418 µM (active); in [5] it was 14.8 µM (active).

Regarding `CCCS(=O)(=O)Nc1ccc(F)c(C(=O)c2c[nH]c3ncc(-c4ccc(Cl)cc4)cc23)c1F`, the results for the Potency in test [1], in test [3] and in test [5] were 8.33 µM (active), 9.35 µM (active) and 20.9 µM (active), respectively. Moreover, the Potency entry in [9] is “inactive”.

For `Cc1cc(SCc2sc(-c3ccc(C(F)(F)F)cc3)nc2C)ccc1OCC(=O)O`, the Potency in test [1] was 18.7 µM (active). Further, the Potency result in test [3] and in test [9] was “inactive” each time.

For `N#CC[C@H](C1CCCC1)n1cc(-c2ncnc3[nH]ccc23)cn1`, the figures for the Potency in [1], in test [2] and in test [5] were 0.372 µM (active), 5.26 µM (active) and 23.5 µM (active), respectively. The Potency entry in [3] is “inactive”.

`O=C(Nc1cccnc1)N1CCC(Cc2cccc(Oc3ccc(C(F)(F)F)cn3)c2)CC1`: the Potency is 11.8 µM (active) in test [1]; 10.5 µM (active) in test [3]; 9.35 µM (active) in test [4]; 16.6 µM (active) in [9]; 13.2 µM (active) in test [5]; 16.6 µM (active) in [6]. The Potency in test [8] was 9.35 µM (active).

As for `COc1cccc2cc(-c3nc(C4CCC(C(=O)O)CC4)n4ncnc(N)c34)[nH]c12` (centres undefined), the Potency in test [1] is 1.48 µM (active); in test [2] it was 1.05 µM (active); in test [3], 5.9 µM (active); in test [5], 0.0743 µM (active); in test [6], 0.166 µM (active); in [8], 0.469 µM (active).

Turning to `Cc1ccc(NC(=O)c2cccc(C(C)(C)C#N)c2)cc1Nc1ccc2ncn(C)c(=O)c2c1`, the Potency in test [1] is 14.8 µM (active); in [2] it was 18.7 µM (active); in [4] it was 13.2 µM (active); in [5] it was 20.9 µM (active); in test [6], 5.9 µM (active); in test [7], 2.96 µM (active).

These data come from PubChem BioAssay (NCATS).
